Compound activity: PubChem, Johns Hopkins Ion Channel Center
Sampled rows, rich in hits. Any-hit rate of the full collection: about 3.5%.
KCNK3 inh: human KCNK3 channel inhibition, primary screen. O14649. B-score at 10 µM. hit rate 0.84% among 340,000. CHO-KCNK3 thallium flux, FluxOR fluorescence; hits give low values;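 active = B-score under library mean minus 4 SD, starting fluorescence ratio at most library mean plus 5 SD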;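 note: more negative B-score means stronger inhibition of thallium flux through KCNK3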
TMEM16A act: activators or potentiators of mouse TMEM16A chloride channel | B-score at 10 µM | AID 623877 | Q8BHY3 | hit rate 0.3% among 340,000 | HEK293 TMEM16A/YFP-H148Q/I152L, iodide quench fluorescence; hits give low values;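 active = fluorescence-ratio B-score plate-corrected deviation score at least 3 library SD below zero, with starting fluorescence score within 5 deviations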;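 note: channel opened by trigger with iodide after compound preincubation; score built on the fluorescence ratio of max minus min over baseline; more negative score means more quench and so TMEM16A activation or potentiation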
KCNK9 block: inhibitors of human KCNK9 two-pore domain potassium channel. B-score at 10 µM. AID 488922. Q9NPC2. HEK293 KCNK9, FluxOR thallium flux fluorescence; hits give low values. hit rate 1.2% among 310,000;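 active = ratio B-score over 3 SD below the library mean, with starting fluorescence within 5 SD of its mean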;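 note: negative B-score means less thallium flux so channel inhibition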
Target sequence (Q9NPC2 whole entry, looked up, the tested form may be a part): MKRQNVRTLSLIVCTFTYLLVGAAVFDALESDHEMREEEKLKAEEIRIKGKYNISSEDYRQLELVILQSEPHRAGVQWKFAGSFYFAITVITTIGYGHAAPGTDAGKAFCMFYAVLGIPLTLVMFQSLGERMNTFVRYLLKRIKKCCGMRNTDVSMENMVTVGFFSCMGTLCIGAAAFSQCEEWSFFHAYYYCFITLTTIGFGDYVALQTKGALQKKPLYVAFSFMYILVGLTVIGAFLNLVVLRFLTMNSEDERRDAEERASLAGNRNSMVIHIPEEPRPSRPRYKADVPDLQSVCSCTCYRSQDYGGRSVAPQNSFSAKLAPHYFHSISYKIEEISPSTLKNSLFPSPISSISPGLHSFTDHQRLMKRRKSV
Kir21 block: blocks the mouse Kir2.1 inward-rectifier potassium channel | B-score at 10 µM | HEK293-Kir2.1, FluxOR thallium flux fluorescence; hits give low values | hit rate 0.85% among 310,000 | P35561;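 active = fluorescence ratio B-score at or below minus 3 SD of library scores, with starting-brightness B-score within 2 SD, cut at about -4.2 in these data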;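 note: channel flux triggered by added potassium and thallium sulfate stimulus; B-score of peak minus minimum fluorescence over baseline after thallium stimulus; more negative B-score means stronger Kir2.1 block with less thallium influx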
ANO1 block: mouse TMEM16A channel inhibition, primary screen; normalized B-score (activity score, 25-100; higher = stronger inhibition) at 10 µM; HEK293 TMEM16A/YFP iodide influx fluorescence, ionomycin; Q8BHY3; hit rate 1.2% among 310,000; AID 588511;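 active = ratio plate-corrected score three or more library SD toward inhibition, starting fluorescence score within five deviations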;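 note: score derived from kinetic fluorescence span divided by baseline fluorescence per well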
KCNK9 block conf: confirmation of human KCNK9 potassium channel inhibitors; HEK293 KCNK9 cells, FluxOR thallium flux fluorescence; shares compounds with KCNK9 block; hit rate 43% among 4,900; inhibition, % at 10 µM; AID 492992;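 active = thallium signal inhibited by more than 5 SD of the compound-free buffer control wells, on both duplicate plates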
Kir21 sel: mouse Kir2.1 off-target activity of KCNK9 modulators | shares compounds with KCNK9 block | Kir2.1 cells, FluxOR thallium flux fluorescence | inhibition, % at 10 µM | hit rate 4% among 4,900 | AID 492993;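 active = thallium signal drop more than 5 SD beyond the mean of the no-compound control wells, seen in both duplicate plates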;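 note: signal is fluorescence rise after thallium addition divided by baseline fluorescence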
HEK293 Tl ctr: non-induced cell nonspecific activity of KCNK9 modulators | shares compounds with KCNK9 block | inhibition, % at 10 µM | non-induced KCNK9-HEK293, FluxOR thallium flux | hit rate 40% among 4,900;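 active = thallium signal drop beyond 5 SD of the untreated control mean, on both duplicate plates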
Hits are given with their value.

Results for COc1ccc(F)cc1C(=O)C1CCCN(C(=O)c2cccc(N(C)C)c2)C1 (configuration not stated) ?
KCNK3 inh: inactive; TMEM16A act: inactive; KCNK9 block: inactive; Kir21 block: inactive; ANO1 block: inactive; KCNK9 block conf: inactive; Kir21 sel: inactive; HEK293 Tl ctr: inactive

How did Cc1cccc(NC(=O)CSc2nc(=O)n(CCCN3CCOCC3)c3c2CCCC3)c1 do in these assays?
KCNK3 inh: inactive; TMEM16A act: inactive; KCNK9 block: inactive; Kir21 block: inactive; ANO1 block: inactive

How did Fc1ccc(N2N=C(c3cccs3)CC2c2ccccc2)cc1 (configuration not stated) do in these assays?
KCNK3 inh: inactive; TMEM16A act: inactive; KCNK9 block: -11; Kir21 block: inactive; ANO1 block: inactive; KCNK9 block conf: 50%; Kir21 sel: inactive; HEK293 Tl ctr: 45%

What do the screens show for `CCCc1cc(=O)[nH]c(Nc2ccc3c(c2)OCCO3)n1`?
KCNK3 inh: inactive; TMEM16A act: inactive; KCNK9 block: inactive; Kir21 block: inactive; ANO1 block: inactive

Results for CCCc1cc(-c2nc(-c3ccc(Br)cc3)cs2)ccn1 ?
KCNK3 inh: inactive; TMEM16A act: inactive; KCNK9 block: -10; Kir21 block: inactive; ANO1 block: inactive; KCNK9 block conf: inactive; Kir21 sel: inactive; HEK293 Tl ctr: 26%

Results for C/C(=N/OC(=O)c1ccc(C)cc1)c1cccs1 ?
KCNK3 inh: inactive; TMEM16A act: inactive; KCNK9 block: inactive; Kir21 block: inactive; ANO1 block: inactive

How did O=C(Nc1nc(-c2cc(Cl)sc2Cl)cs1)c1ccccc1 do in these assays?
KCNK3 inh: inactive; TMEM16A act: inactive; KCNK9 block: -9.5; Kir21 block: inactive; ANO1 block: inactive; KCNK9 block conf: 34%; Kir21 sel: inactive; HEK293 Tl ctr: inactive

What do the screens show for `COc1ccc(N2C(=O)/C(=C\c3ccco3)N=C2SCC(=O)NC(C)C)cc1Cl`?
KCNK3 inh: inactive; TMEM16A act: inactive; KCNK9 block: -11.8; Kir21 block: inactive; ANO1 block: inactive; KCNK9 block conf: 77.5%; Kir21 sel: inactive; HEK293 Tl ctr: 36.5%

What do the screens show for `COc1ccc(Cl)cc1N(C)C(=O)CCc1nc(-c2ccc(C)cc2)no1`?
KCNK3 inh: inactive; TMEM16A act: inactive; KCNK9 block: inactive; Kir21 block: inactive; ANO1 block: inactive

How did O=C(Cc1ccc(Cl)cc1)Nc1ccc(N2CCN(C(=O)c3ccco3)CC2)c(Cl)c1 do in these assays?
KCNK3 inh: inactive; TMEM16A act: inactive; KCNK9 block: -9.84; Kir21 block: inactive; ANO1 block: inactive; KCNK9 block conf: 29.5%; Kir21 sel: 35.0%; HEK293 Tl ctr: inactive

How did N#CC1=C(N)SC(N)=C(C#N)C1c1ccc([N+](=O)[O-])cc1 do in these assays?
KCNK3 inh: inactive; TMEM16A act: inactive; KCNK9 block: inactive; Kir21 block: inactive; ANO1 block: inactive; KCNK9 block conf: inactive; Kir21 sel: inactive; HEK293 Tl ctr: inactive

What do the screens show for `CC(=O)c1cc2c(cc1NC(=O)CN(C)S(=O)(=O)c1cccs1)OCO2`?
KCNK3 inh: inactive; TMEM16A act: inactive

What do the screens show for `CCC(c1nnnn1Cc1ccco1)N1CCN(c2cc(Cl)ccc2C)CC1` (configuration not stated)?
KCNK3 inh: inactive; TMEM16A act: inactive; KCNK9 block: -11; Kir21 block: inactive; ANO1 block: inactive; KCNK9 block conf: 54%; Kir21 sel: inactive; HEK293 Tl ctr: 42%

Results for CC#CCN1c2ccccc2[C@]23C[C@@H](C(=O)OC)N(C(=O)C4CCC4)C2=NC(C(=O)OC)=C(C(=O)OC)[C@H]13 ?
KCNK3 inh: inactive; TMEM16A act: inactive; KCNK9 block: inactive; Kir21 block: inactive; ANO1 block: inactive

What do the screens show for `Cc1ccc(F)c(NC(=O)/C(C#N)=C(\O)c2ccc(C(C)(C)C)cc2)c1`?
KCNK3 inh: inactive; TMEM16A act: inactive; KCNK9 block: inactive; Kir21 block: inactive; ANO1 block: 25; KCNK9 block conf: inactive; Kir21 sel: inactive; HEK293 Tl ctr: inactive

How did C=C(CCC(=O)c1ccccc1)C(=O)c1ccccc1 do in these assays?
KCNK3 inh: inactive; TMEM16A act: inactive; KCNK9 block: inactive; Kir21 block: inactive; ANO1 block: inactive

How did CC1(C)Cc2c(C#N)c(N3CCN(C(=O)c4ccco4)CC3)nc(Cc3ccccc3)c2CO1 do in these assays?
KCNK3 inh: inactive; TMEM16A act: inactive; KCNK9 block: inactive; Kir21 block: inactive; ANO1 block: inactive

What do the screens show for `COCC(=O)N1CCC(n2nccc2NC(=O)CCOc2ccccc2)CC1`?
KCNK3 inh: inactive; TMEM16A act: inactive; KCNK9 block: inactive; Kir21 block: inactive; ANO1 block: inactive

What do the screens show for `CCCn1c2ccccc2c2cnn(CC(=O)NCCCN3C(C)CCCC3C)c(=O)c21` (configuration not stated)?
KCNK3 inh: inactive; TMEM16A act: inactive; KCNK9 block: inactive; Kir21 block: inactive; ANO1 block: inactive

How did COc1ccc(Nc2c3c(nc4ccccc24)CCCC3)cc1OC do in these assays?
KCNK3 inh: inactive; TMEM16A act: inactive; KCNK9 block: inactive; Kir21 block: inactive; ANO1 block: inactive

What do the screens show for `O=C(Nc1ccc(F)cc1)c1sccc1SCc1cccc(C(F)(F)F)c1`?
KCNK3 inh: inactive; TMEM16A act: inactive; KCNK9 block: -13; Kir21 block: inactive; ANO1 block: inactive; KCNK9 block conf: 62%; Kir21 sel: 46%; HEK293 Tl ctr: 48%

How did COCCn1c(SCC(=O)Nc2ncc(C)s2)nc2sc3c(c2c1=O)CCC3 do in these assays?
KCNK9 block: inactive; Kir21 block: inactive

How did O=C(CSc1nc(C2CC2)nc2ccccc12)N1CCc2ccccc21 do in these assays?
KCNK3 inh: inactive; TMEM16A act: inactive

How did COC(=O)Cc1c(C)c2ccc(OCC(=O)N(C)C3CCS(=O)(=O)C3)cc2oc1=O (configuration not stated) do in these assays?
KCNK3 inh: inactive; TMEM16A act: inactive; KCNK9 block: inactive; Kir21 block: inactive; ANO1 block: inactive

What do the screens show for `Cc1cccc(C)c1OCc1nc2ccccc2c(=O)n1/N=C/c1c[nH]c2ccccc12`?
KCNK3 inh: inactive; TMEM16A act: inactive; KCNK9 block: inactive; Kir21 block: inactive; ANO1 block: inactive

What do the screens show for `CCN(Cc1ccccc1)C(c1ccc(Cl)cc1)c1nnnn1C(C)(C)C` (configuration not stated)?
KCNK3 inh: inactive; TMEM16A act: inactive; KCNK9 block: -10; Kir21 block: inactive; ANO1 block: inactive; KCNK9 block conf: 59%; Kir21 sel: inactive; HEK293 Tl ctr: 54%
